This is an account of results in PubChem BioAssay (NCI).

Compounds without any hit were thinned out: in the full panel of roughly 83,000, 20% have a hit.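 Step 1: grow cells in 96-well plates. Step 2: add test compound at a single concentration. Step 3: incubate 48 h. Step 4: record percent growth.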 Activity calls are given as the source filed them.

The subject of this assay is EKVX NSCLC. The assay can be described thus: NCI-60 one-dose screen, 48 h (100 = growth as untreated, 0 = no growth, -100 = all killed). As to conditions: 10 µM unless noted. How it is done: Growth inhibition of the EKVX human Non-Small Cell Lung tumor cell line is measured as a screen for anti-cancer activity. Cells are grown in 96 well plates and exposed to the test compound for 48 hours. Compounds are tested at a single concentration, which is 10^-5 M for most compounds. The reported endpoint is percent growth (GI% or GIPRCNT), where numbers from 0 - 100% represent growth inhibition, and numbers from -100% - 0 represent cell death. For example, a value of 40 represents 60% growth inhibition. A value of 0 means no net growth occurred over the course of the experiment. A value of -40 indicates 40% of cells at the beginning of the experiment died by the end of the experiment. A value of -100 means all cells are dead at the end of the experiment.
NCI-60 Human Tumor Cell Lines Screen was performed using the standard one-dose NCI protocol, which is described in more detail at https://dtp.cancer.gov/discovery_development/nci-60/default.htm.
Compounds with GIPRCNT values below 10 were considered active. Activity score was based on GIPRCNT using the following formula: […]
Score is 0 for GIPRCNT values of 100 or above, 50 for GIPRCNT values of 0, and 100 for GIPRCNT values of -100.
For the compound `COc1cc(C(=O)/C=C/c2c(-c3cccs3)nc3sccn23)cc(OC)c1OC`, the growth was 3.45% (active). For `COC(=O)C1C2CC3c4[nH]c5cc(OC)ccc5c4CCN3CC2CC(OC2CCCCO2)C1OC` (stereo not given) the value was 101% (inactive). For `c1ccc(-c2n(Cc3ccc4ccccc4n3)c3ccccc3[n+]2Cc2ccc3ccccc3n2)cc1` the value was 13.5% (inactive).

On to `COC(=O)c1c2c(c(C)[n+]([O-])c1C)C(=O)C=C(NCc1ccc(Cl)cc1)C2=O`, for which the growth is -50% (active). The figure for `Cc1c(C(=O)Nc2nc(-c3ccccc3)cs2)nnn1-c1ccccc1Br` is 30.7% [50 µM] (inactive); for `CCCCCCCC/C=C\CCCCCCCCOc1cccc(CC(=O)NCC[N+]2(C)CCOCC2)c1` it is 94.6% (inactive); for `CC(=O)N(CC(O)CO)c1c(I)c(C(=O)NCCO)c(I)c(C(=O)NCC(O)CO)c1I` (stereo not given) it is 105% (inactive). For `N#CC1=C(N)Oc2cc(N)ccc2C1c1ccc(F)cc1` (stereo not given) the value was 97.1% (inactive).

On to `COc1cccc(OC(=O)c2ccccc2)c1OC(=O)c1ccccc1`, for which the growth was 95.4% (inactive). The figure for `O=C(N/N=C(\CS(=O)(=O)c1ccccc1)c1cc2ccccc2oc1=O)c1ccccc1` is 101% (inactive); for `O=[N+]([O-])c1ccc(O)c2ncccc12` it is 39.8% (inactive); for `COc1ccc(C2=NOC(CC(=O)N(CCO)CCO)C2)cc1OC1CCCC1` (stereo not given) it is 91.5% (inactive).

Take `COc1cc(C2CC(=O)Nc3c2ccc2ccccc32)cc(Br)c1OC` (stereo not given): the growth is 38.9% (inactive).

For the compound `Clc1ccc2c(c1)C[C@H]1C[C@@H](c3cccs3)N2O1`, the growth was 83.2% (inactive).

On to `CCC(C)[C@H]1O[C@]2(CC[C@@H]1C)C[C@@H]1C[C@@H](C/C=C(\C)[C@@H](OC3C[C@H](OC)C(O[C@H]4C[C@H](OC)[C@@H](O)[C@H](C)O4)[C@H](C)O3)[C@@H](C)/C=C/C=C3\CO[C@@H]4[C@H](O)C(C)=C[C@@H](C(=O)O1)[C@]34O)O2` (stereo not given in full), for which the growth was 4.67% (active).

With `COc1cc(/C=C/C(=O)CC(=O)/C=C/c2cc(Br)c(OC)c(OC)c2)cc(Br)c1OC`, the growth is 105% (inactive). For `COC(=O)c1c2c(c(C)[n+]([O-])c1C)C(=O)C=C(NCc1cccc(OC)c1)C2=O` the value was -68.7% (active); for `COc1c(O)c2c3c(c1OC)-c1ccccc1CC3N(S(=O)(=O)c1ccc(C)cc1)CC2` (stereo not given), 106% (inactive). For `COc1cc(/C=C2\C(=O)Nc3ccccc32)cc(OC)c1O` the value was 110% (inactive).

On to `O=c1c2cc(F)ccc2oc2c(NCCNCCO)nc3ccccc3c12`, for which the growth is 50.9% (inactive). As to `NC(=O)c1nc2c([nH]c1=O)CCCC2`, the growth is 114% (inactive). The figure for `O=C1c2ccccc2C(=O)c2c(Nc3ccc(CCO)cc3)ccc(O)c21` is 45% (inactive). For `COc1cc2cc(Oc3ccc(NC(=O)Nc4ccc(Cl)c(C(F)(F)F)c4)cc3)c(C)nc2cc1OCCN1CCCCC1` the value was 15.8% (inactive); for `O=C1NC(=S)S/C1=C\c1cccc([N+](=O)[O-])c1`, 90.4% (inactive). The figure for `O=C1/C(=C/c2ccc(Cl)cc2)N=C(c2ccccc2)N1CCc1cccs1` is 72.1% (inactive); for `COc1ccc(-c2c(-c3cc4c(c(OC)c3OC)OCO4)noc2N)cc1` it is 40.5% (inactive). In the case of `CC(=O)OC[C@]1(C)C=C2C(=O)[C@](C)(O)C3(CC3)C(C)=C2[C@H]1OC(C)=O`, the growth was 114% (inactive). Take `Cc1ccc2nc(NC(=O)CSC(=S)N3CCN(C)CC3)sc2c1`: the growth was 98.1% (inactive). Regarding `Cc1ccc(S(=O)(=O)N2CCc3ccc(O)c4c3C2Cc2cc(Cl)ccc2-4)cc1` (stereo not given), the growth was 99.6% (inactive). The figure for `COc1cc(/C=C2\C(=O)N(c3c(Cl)cccc3Cl)c3ccccc32)cc(OC)c1O` is 79.8% (inactive).

On to `Cc1ccc(C2SCC(=O)N2NC(=O)c2[nH]c3ccc(F)cc3c2-c2ccccc2)cc1` (stereo not given), for which the growth was 84.4% (inactive). For `O=c1oc2ccccc2cc1-c1csc(N/N=C/c2cc3ccccc3nc2Cl)n1` the value was 96.1% (inactive); for `COc1cc(Cn2cc(F)c(=O)[nH]c2=O)cc(OC)c1`, 98.6% [50 µM] (inactive); for `O=C1c2ccccc2-c2cn(Cc3ccccc3)c3cccc(c23)C1c1cccnc1` (stereo not given), 80.5% (inactive).

Turning to `CCCCC1COc2cccc3c(SCC(=O)N(C)c4cccc5ccccc45)cc[n+]1c23` (stereo not given), the growth was 109% (inactive). For `Cc1ccc(S(=O)(=O)c2ccc3[nH]c(=O)[nH]c(=O)c3c2)cc1` the value was 122% (inactive).

Turning to `CC1SC(c2ccc(Cl)cc2)N(CCc2cccs2)C1=O` (stereo not given), the growth is -12.5% (active). For `O=C(CC(O)c1ccccc1)Nc1ccccn1` (stereo not given), the growth is 97% (inactive).

Consider `COC(=O)[C@@]12CC[C@@H](C)[C@]3(C[C@@H](c4ccoc4)OC3=O)[C@H]1CC[C@@H]1O[C@@]12C`, for which the growth was 94.8% (inactive). `COc1cc(CNCCN2C(=O)c3ccc4c5c(ccc(c35)C2=O)C(=O)N(CCNCc2cc(OC)c(OC)c(OC)c2)C4=O)cc(OC)c1OC`: the growth is -42% (active).
